Source: PubChem BioAssay (EPA / NIEHS)
Values joined by “and” are separate entries in the source; they are usually repeats but may differ in a detail not shown here. Equal values may be shown once. A structure can be active in one record and inactive in another. Active and inactive are the calls of the source. How the source made its calls: active means hit-call score of the fitted dose curve at least 0.9, where 1 is the maximum; inconclusive means response in the unintended direction; inactive means score below 0.9.

What follows are molecules tested against Androgen Receptor/SRC-1 Co-activator, AR (gene 367) (UniProt P10275) (assay: OT_AR_ARSRC1_0960: Odyssey Thera (OT) 16-hour HEK293T Protein-Complementation Assay for Androgen Receptor/SRC-1 Co-activator (AID 2283353);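 further: actives raise the signal above DMSO so potency reflects increased AR and SRC-1 complex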).
Sequence of Androgen Receptor/SRC-1 Co-activator, AR (gene 367) (P10275 whole entry, looked up, the tested form may be a part): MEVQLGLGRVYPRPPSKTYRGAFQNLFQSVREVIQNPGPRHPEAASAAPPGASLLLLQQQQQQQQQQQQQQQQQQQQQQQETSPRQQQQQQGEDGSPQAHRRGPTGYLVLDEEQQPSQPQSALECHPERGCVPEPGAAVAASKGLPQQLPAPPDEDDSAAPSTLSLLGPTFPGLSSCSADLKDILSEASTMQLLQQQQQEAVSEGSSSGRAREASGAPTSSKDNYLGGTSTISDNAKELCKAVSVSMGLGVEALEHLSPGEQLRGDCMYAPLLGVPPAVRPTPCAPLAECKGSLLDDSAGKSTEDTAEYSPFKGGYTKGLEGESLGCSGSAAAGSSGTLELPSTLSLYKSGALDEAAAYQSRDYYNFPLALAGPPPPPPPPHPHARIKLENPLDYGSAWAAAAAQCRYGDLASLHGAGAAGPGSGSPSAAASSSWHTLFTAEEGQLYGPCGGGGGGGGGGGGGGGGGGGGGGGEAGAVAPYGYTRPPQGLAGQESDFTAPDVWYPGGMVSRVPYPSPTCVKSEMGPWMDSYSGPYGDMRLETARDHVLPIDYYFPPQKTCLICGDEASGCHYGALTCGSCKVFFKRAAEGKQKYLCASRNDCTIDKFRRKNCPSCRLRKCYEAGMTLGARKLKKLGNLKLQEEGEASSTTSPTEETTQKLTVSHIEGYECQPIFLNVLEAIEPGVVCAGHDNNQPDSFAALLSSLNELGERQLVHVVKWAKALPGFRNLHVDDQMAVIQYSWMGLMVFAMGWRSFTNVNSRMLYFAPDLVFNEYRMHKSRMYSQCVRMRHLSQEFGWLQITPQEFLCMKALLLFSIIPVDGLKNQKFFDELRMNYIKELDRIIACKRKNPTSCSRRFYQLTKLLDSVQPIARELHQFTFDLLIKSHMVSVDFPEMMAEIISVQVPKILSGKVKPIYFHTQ
Protocol: OT_AR_ARSRC1_0960 is a cell-based, single-readout assay that uses HEK293T, a human kidney cell line, with measurements taken at 16 hours after chemical dosing in a 384-well plate.OT_AR_ARSRC1_0960 is one of one assay component(s) measured or calculated from the OT_AR_ARSRC1_0960 assay. It is designed to make measurements of protein fragment complementation, a form of binding reporter, as detected with fluorescence intensity signals by Protein-fragment Complementation technology.Data from the assay component OT_AR_ARSRC1_0960 was analyzed into 1 assay endpoint. This assay endpoint, OT_AR_ARSRC1_0960, was analyzed in the positive analysis fitting direction relative to DMSO as the negative control and baseline of activity. Using a type of binding reporter, measures of receptor for gain-of-signal activity can be used to understand the binding at the pathway-level as they relate to the gene AR. Furthermore, this assay endpoint can be referred to as a primary readout, because the performed assay has only produced 1 assay endpoint. To generalize the intended target to other relatable targets, this assay endpoint is annotated to the nuclear receptor intended target family, where the subfamily is steroidal.
Protein-fragment complementation assay, or PCA, is a method for the identification and quantification of protein-protein interactions. In the PCA, the proteins of interest ("bait" and "prey") are each covalently linked to fragments of a third protein (e.g. DHFR, which acts as a "reporter"). Interaction between the bait and the prey proteins brings the fragments of the reporter protein in close proximity to allow them to form a functional reporter protein whose activity can be measured. The OT AR / SRC-1 assay assessed androgen receptor chemical interactions using a rapidly maturing, intensely fluorescent mutant of YFP known as Venus, rationally dissected into two separate fragments. […] Fusion constructs were transfected into HEK293T cells with a (Gly4Ser)2 linker between the AR/SRC-1 and YFP fragment genes to facilitate complementation when interacting proteins bring fragments into close proximity. The construct is stably expressed in HEK293T cells. […] Images were acquired on an Evotec Opera at 2 wavelengths (488 and 635nm), and the ratio of fluorescence in the nucleus relative to fluorescence in the cytoplasm (N/C Ratio) in the 488nm channel was calculated for a minimum of 400 cells per image. Both agonists and antagonists of the AR receptor induce nuclear translocation to varying degrees. […] The OT AR/SRC-1 assay was also run for 16 hours (see description for OT_AR_ARSRC1_0960).
`Oc1cc2ccccc2c2ccccc12` was tested, and the AC50 was 7.07 µM (active).
In the case of `CC[C@H](c1ccc(O)cc1)[C@@H](CC)c1ccc(O)cc1`, the outcome is reported as “inactive” and the AC50 is reported as 35.6 µM (active).
`Cc1cc(CCN2CCN(c3nsc4ccccc34)CC2)cc2c1NC(=O)CC2(C)C` was tested, and the AC50 was 12.6 µM (active).
For `N#C[C@@H]1CC(F)(F)CN1C(=O)CNC1CC2CCC(C1)N2c1ncccn1` (stereo partly specified), the outcome was “inactive”.
With `COCC(C)OCC(C)O` (stereo unspecified) the outcome was “inactive”.
In the case of `Cc1oc(-c2ccccc2)nc1CCOc1ccc(C[C@H](Nc2ccccc2C(=O)c2ccccc2)C(=O)O)cc1`, the AC50 is reported as 45.4 µM (active).
`c1ccc2c(c1)ccc1ccccc12` was tested, and the outcome was “inactive”.
`CCC(=C(c1ccc(O)cc1)c1ccc(OCCN(C)C)cc1)c1ccccc1` was tested, and the outcome was “inactive” and the AC50 was 19.8 µM (active) and 20.2 µM (active) and 19.2 µM (active).
`CCCCCCCCCCCCc1ccccc1S(=O)(=O)O` was tested, and the outcome was “inactive”.
With `NC(=O)N1C(=O)C(C(=O)c2cc(Cl)cs2)c2cc(F)c(Cl)cc21` (stereo unspecified) the outcome was “inactive”.
`OCCC(F)(F)C(F)(F)C(F)(F)C(F)(F)C(F)(F)C(F)(F)C(F)(F)C(F)(F)F` was tested, and the outcome was “inactive”.
`O=c1c(-c2ccc(O)cc2)coc2cc(O)ccc12` was tested, and the outcome was “inactive”.
With `CC(=O)CC(C)(C)O` the outcome was “inactive”.
In the case of `O=C(O)c1ccccc1C(c1ccc(O)cc1)c1ccc(O)cc1`, the outcome is reported as “inactive”.
